This passage reports z-score and composite z-score results from PubChem BioAssay.

Active and inactive are the calls of the source.

A short description of assay [1]: E. coli DRC41 culture turbidity changes, primary screen, E. coli filamentation inducer project, strain DRC41, OD650, 48 h (AID 1152).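 Note: E. coli MC1000 strain DRC41 lacking acrAB efflux pump and sulA.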 As to conditions: E. coli DRC41 (acrAB sulA), higher = more signal, called active from +8 up or from −8 down.
Assay [2] can be described thus: small-molecule binders of probe aLefty1, primary screen, biochemical, small-molecule microarray, 635/667 nm fluorescence (AID 1153).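 Note: score merges spot fluorescence with signal-to-noise ratio from the scanned slide images.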 As to conditions: higher = more signal.
The nature of assay [3]: PSAC antagonists in infected red cells, primary screen, cell-based, P. falciparum Indochina, OD700, 1 h (AID 1154). The note with it: P. falciparum Indochina infected RBC osmotic lysis, higher = more signal, called active from +8 up or from −8 down.
A short description of assay [4]: PSAC antagonists in infected red cells, primary screen, cell-based, P. falciparum Indochina, OD700, 2 h (AID 1155).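 Note: lysis reports solute entry through the parasite surface anion channel PSAC; channel blockers reduce lysis of infected cells.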 As to conditions: P. falciparum Indochina infected erythrocytes, osmotic lysis OD700; higher = more signal, called active from +8 up or from −8 down.
Assay [5] is described as follows: osmotic lysis modulators in infected erythrocytes, primary screen, PSAC antagonist project, cell-based, P. falciparum Indochina, OD700, 3 h (AID 1156). As to conditions: higher = more signal, called active from +8 up or from −8 down.
Assay [6] in a line: PSAC antagonists in infected red cells, primary screen, cell-based, P. falciparum Indochina, OD700, 18 h (AID 1157). As to conditions: P. falciparum Indochina infected erythrocytes, osmotic lysis OD700, 18 h; higher = more signal, called active from +8 up or from −8 down.
Assay [7] is described as follows: modulators of S6 phosphorylation in cells, primary screen, cell-based, A549, cytoblot, luminescence, serum-stimulated (AID 1158).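 Note: serum-stimulated A549 lung adenocarcinoma cells; signal is phosphorylated S6 detected by cytoblot immunostaining with HRP secondary.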 As to conditions: A549 phospho-S6 cytoblot, 5 h, higher = more signal.
Assay [8] deals with NADPH oxidase 2 (Homo sapiens) (UniProt P04839). As to the kind of experiment: NOX2-dependent H2O2 signal modulators, primary screen, NOX inhibitor project, cell-based, HEK293-NOX2, PMA-stimulated, Amplex Red fluorescence (AID 1159). Note: test concentration not given here. The note with it: 45 min, higher = more signal, called active from +8 up or from −8 down.
Assay [9] has as its target NADPH oxidase 4 (Homo sapiens) (UniProt Q9NPH5). As to the kind of experiment: NOX4-dependent H2O2 signal modulators, primary screen, NOX inhibitor project, cell-based, HEK293-NOX4, tetracycline-induced, Amplex Red fluorescence (AID 1160). As to conditions: 45 min, higher = more signal, called active from +8 up or from −8 down.
In assay [10] the target is NADPH oxidase 5 (Homo sapiens) (UniProt Q96PH1). Put plainly: NOX5-dependent H2O2 signal modulators, primary screen, NOX inhibitor project, cell-based, HEK293-NOX5, Amplex Red fluorescence (AID 1161). The note with it: HEK293-NOX5, ionomycin, 45 min, higher = more signal.
A short description of assay [11]: A549 cell viability effects, profiling panel, calcein-AM fluorescence, 48 h, basal (AID 1162). Note: test concentration not given here. The note with it: higher = more signal.
The nature of assay [12]: adipocyte viability effects, profiling panel, cell-based, 3T3-L1 adipocytes, calcein-AM fluorescence, 48 h, basal (AID 1163). Note: test concentration not given here. As to conditions: 3T3-L1 adipocytes viability, higher = more signal.
Assay [13] in a line: HepG2 cell viability effects, profiling panel, calcein-AM fluorescence, 48 h, basal (AID 1164). Note: test concentration not given here. The note with it: higher = more signal.
Assay [14] is described as follows: MM1S cell viability effects, profiling panel, calcein-AM fluorescence, 48 h, basal (AID 1165).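 Note: viability of MM1S multiple myeloma cells under basal unstimulated conditions; test concentration not given here.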 As to conditions: higher = more signal.
Assay [15] is described as follows: basal RPMI8226 viability, no added stimulus, profiling panel, cell-based, calcein-AM fluorescence, 48 h, PK04 Diversity Set (AID 1166).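 Note: cells grown under basal conditions without added stimulus; test concentration not given here.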 The note with it: RPMI8226 myeloma viability, higher = more signal.
Assay [16] can be described thus: basal HepG2 mitochondrial membrane potential changes, profiling panel, cell-based, JC-1 fluorescence, 24 h, 100 nL compound (AID 1167). Note: test concentration not given here. As to conditions: higher = more signal.
Assay [17] is described as follows: basal 3T3-L1 adipocyte mitochondrial potential changes, profiling panel, cell-based, JC-1 fluorescence, 3T3-L1 adipocytes, 24 h, 100 nL compound (AID 1168). Note: test concentration not given here. The note with it: JC-1 mitochondrial fluorescence, higher = more signal, called active from +8 up or from −8 down.
Assay [18] is described as follows: basal RPMI8226 mitochondrial membrane potential changes, profiling panel, cell-based, JC-1 fluorescence, 24 h, 100 nL compound (AID 1169). Note: test concentration not given here. The note with it: RPMI8226 myeloma, JC-1 mitochondrial potential fluorescence, higher = more signal.
The nature of assay [19]: basal MM1S mitochondrial membrane potential changes, profiling panel, cell-based, JC-1 fluorescence, 24 h, 100 nL compound (AID 1170). Note: test concentration not given here. As to conditions: higher = more signal.
Assay [20] in a line: A549 lung cancer cell viability effects, profiling panel, resazurin fluorescence, 24 h, PK04 Diversity Set (AID 1171). Note: test concentration not given here. The note with it: higher = more signal, called active from +8 up or from −8 down. (In general: Alamar Blue is a resazurin reagent that responds to reducing activity.)

Chain of NADPH oxidase 4 (Homo sapiens) (Q9NPH5 whole entry, looked up): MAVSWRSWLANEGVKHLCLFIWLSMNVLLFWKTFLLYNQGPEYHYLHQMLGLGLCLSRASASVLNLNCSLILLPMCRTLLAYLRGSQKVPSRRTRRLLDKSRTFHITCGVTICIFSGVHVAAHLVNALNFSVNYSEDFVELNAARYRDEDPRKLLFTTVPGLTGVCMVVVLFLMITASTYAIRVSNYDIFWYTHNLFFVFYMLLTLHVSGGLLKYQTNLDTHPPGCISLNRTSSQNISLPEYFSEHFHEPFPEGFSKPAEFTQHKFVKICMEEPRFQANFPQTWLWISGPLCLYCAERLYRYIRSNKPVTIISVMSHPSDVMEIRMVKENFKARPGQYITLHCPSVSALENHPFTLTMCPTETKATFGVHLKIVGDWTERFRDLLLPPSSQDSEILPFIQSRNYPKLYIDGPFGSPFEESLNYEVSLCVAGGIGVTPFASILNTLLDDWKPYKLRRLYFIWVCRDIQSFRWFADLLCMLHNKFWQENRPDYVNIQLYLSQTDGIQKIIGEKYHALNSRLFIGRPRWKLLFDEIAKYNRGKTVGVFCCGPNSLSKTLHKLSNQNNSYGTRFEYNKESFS
Chain of NADPH oxidase 5 (Homo sapiens) (Q96PH1 whole entry, looked up): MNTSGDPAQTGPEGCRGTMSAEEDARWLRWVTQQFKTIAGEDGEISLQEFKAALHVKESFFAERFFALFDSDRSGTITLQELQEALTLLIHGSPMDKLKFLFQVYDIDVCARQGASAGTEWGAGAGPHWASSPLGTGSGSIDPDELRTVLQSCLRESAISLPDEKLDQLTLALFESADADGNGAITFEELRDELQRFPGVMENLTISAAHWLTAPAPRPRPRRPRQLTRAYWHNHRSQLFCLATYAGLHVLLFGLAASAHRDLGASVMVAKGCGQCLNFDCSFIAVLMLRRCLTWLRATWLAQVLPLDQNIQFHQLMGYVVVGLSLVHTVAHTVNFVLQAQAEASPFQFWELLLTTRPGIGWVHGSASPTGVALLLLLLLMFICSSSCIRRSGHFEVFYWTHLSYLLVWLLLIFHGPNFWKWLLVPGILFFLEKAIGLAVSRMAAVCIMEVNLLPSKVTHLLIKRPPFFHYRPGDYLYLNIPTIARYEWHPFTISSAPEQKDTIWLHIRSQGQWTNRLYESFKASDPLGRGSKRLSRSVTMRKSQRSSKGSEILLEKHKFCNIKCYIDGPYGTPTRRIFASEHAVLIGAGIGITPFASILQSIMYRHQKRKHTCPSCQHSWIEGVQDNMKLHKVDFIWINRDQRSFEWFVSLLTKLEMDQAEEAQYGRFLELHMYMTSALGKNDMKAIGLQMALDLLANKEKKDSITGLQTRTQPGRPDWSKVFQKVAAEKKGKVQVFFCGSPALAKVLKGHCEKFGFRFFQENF
Chain of NADPH oxidase 2 (Homo sapiens) (P04839 whole entry, looked up): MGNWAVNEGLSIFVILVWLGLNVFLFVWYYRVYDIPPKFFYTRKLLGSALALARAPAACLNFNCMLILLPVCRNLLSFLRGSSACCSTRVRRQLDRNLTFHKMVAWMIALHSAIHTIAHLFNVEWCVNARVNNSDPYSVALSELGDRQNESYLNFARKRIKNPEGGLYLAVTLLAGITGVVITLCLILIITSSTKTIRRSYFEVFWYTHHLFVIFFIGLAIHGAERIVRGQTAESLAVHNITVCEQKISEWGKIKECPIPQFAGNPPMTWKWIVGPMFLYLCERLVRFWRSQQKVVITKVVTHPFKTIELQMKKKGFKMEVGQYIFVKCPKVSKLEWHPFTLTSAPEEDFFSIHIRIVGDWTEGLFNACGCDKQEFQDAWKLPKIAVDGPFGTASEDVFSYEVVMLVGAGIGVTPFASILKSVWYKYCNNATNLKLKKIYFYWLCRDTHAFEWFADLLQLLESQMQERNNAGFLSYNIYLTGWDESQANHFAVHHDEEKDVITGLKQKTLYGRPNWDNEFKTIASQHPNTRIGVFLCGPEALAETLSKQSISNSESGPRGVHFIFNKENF

On to `CCCNC(=O)[C@@]1(C)c2ccccc2C(=O)N(C(C)C)[C@H]1c1ccc(CO)cc1`, for which the z-score in [1] is -0.374 (inactive); in assay [3] it was 4.24 (inactive); in [4] it was -0.445 (inactive); in [5], 2.44 (inactive); in assay [6], -0.804 (inactive); in [7], 2.12. For the same compound, the z-score was -2.39 (inactive) in assay [8]; -2.3 (inactive) in assay [9]; -3.6 in assay [10]; -0.23 in assay [11]; 0.793 in [12]; -0.13 in [13]. The z-score in assay [14] is -0.634; in assay [15], -0.025; in assay [16] it was 0.977; in assay [17] it was -0.0917 (inactive); in [18], 0.0976; in assay [19], -0.426. Further, the z-score in assay [20] was 0.788 (inactive). In [2], this compound displayed a composite z-score of 0.0371.
With `C[C@]1(C(=O)NCC(F)(F)F)c2ccccc2C(=O)N(Cc2cc(F)cc(C(F)(F)F)c2)[C@H]1c1ccc(CO)cc1`, the z-score in assay [1] was -0.436 (inactive); in assay [3], 4.43 (inactive); in assay [4], -0.263 (inactive); in [5] it was 2.21 (inactive); in [6], -0.682 (inactive); in [7], 2.24. Also, the z-score in assay [8] was -0.779 (inactive); in assay [9], -2.9 (inactive); in assay [10], -3.61; in assay [11], -0.493; in assay [12], 1.63; in assay [13], -0.357. The z-score in assay [14] is -0.74; in assay [15] it was -0.308; in assay [16], 0.951; in [17], -0.449 (inactive); in [18], -0.494; in assay [19], 0.206. In addition, in assay [20], the z-score is -0.557 (inactive). Besides, the composite z-score in assay [2] was -0.355.
On to `COC(=O)[C@@]1(Cc2ccc(F)cc2)[C@H]2c3cc(C(=O)N4CCCC4)n(CCc4ccc(OC)c(Br)c4)c3C[C@H]2CN1C(=O)c1ccccc1`, for which the z-score in [1] was -0.71 (inactive); in assay [3] it was 7.48 (inactive); in [4] it was 1.5 (inactive); in assay [5] it was 0.248 (inactive); in assay [6], 1.33 (inactive); in [7], 0.0028. Further, the z-score in assay [8] was 0.0756 (inactive); in [9] it was 0.742 (inactive); in assay [10], 0.98; in [11] it was -1.58; in [12], -0.483; in assay [13] it was -2.5. The z-score is -1.66 in assay [14]; -4.69 in assay [15]; 0.275 in [16]; -0.317 (inactive) in [17]; -0.626 in assay [18]; -2.09 in assay [19]. In addition, the z-score in [20] was -2.3 (inactive). Also, in [2], the composite z-score was found to be 1.2.
As to `COC(=O)c1nc2oc1CC[C@@H](CO)NC(=O)N(C)Cc1cn(nn1)C[C@H](Cc1ccccc1)NC2=O`, the z-score in assay [1] was 2.75 (inactive); in assay [3], 1.53 (inactive); in assay [4], 0.394 (inactive); in assay [5] it was 0.864 (inactive); in assay [6], 0.0148 (inactive); in assay [7] it was 0.225. Further, the z-score was -0.454 (inactive) in assay [8]; 0.917 (inactive) in [9]; 0.398 in [10]; -0.0651 in assay [11]; -0.734 in assay [12]; 0.786 in assay [13]. The z-score is 0.648 in assay [14]; 0.854 in assay [15]; 0.136 in [16]; 0.694 (inactive) in [17]; 0.263 in [18]; -1.48 in assay [19]. The z-score in [20] is -0.0624 (inactive). Also, the composite z-score in assay [2] is -0.145.
Turning to `O=C1O[C@@H](c2ccccc2)[C@@H](c2ccccc2)N2[C@@H](c3ccccc3OCCO)[C@]3(C(=O)Nc4ccc(C#CC5(O)CCCCCC5)cc43)[C@@H](C(=O)NC[C@H](O)c3ccccc3)[C@H]12`, the z-score in assay [1] was -0.95 (inactive); in [3], 1.87 (inactive); in assay [4], 1.98 (inactive); in [5], -1.02 (inactive); in [6], 1.49 (inactive); in assay [7], -0.308. Further, the z-score in assay [8] is 2.02 (inactive); in assay [9] it was 0.973 (inactive); in assay [10] it was 2.17; in assay [11] it was -0.724; in assay [12], 0.737; in [13] it was -3.6. Also, the z-score was -3.31 in assay [14]; -4.17 in [15]; -1.14 in assay [16]; 0.986 (inactive) in [17]; -0.935 in assay [18]; -1.98 in assay [19]. Besides, the z-score in assay [20] was -2.91 (inactive). Besides, the composite z-score in [2] was 1.38.
On to `CN1C(=O)C2C=CC(C(O)C(c3ccccc3)c3ccccc3)N(Nc3ccccc3)C2C1=O` (stereo not given), for which the z-score is -2.34 (inactive) in assay [1]; 1.63 (inactive) in assay [3]; 2.15 (inactive) in [4]; 0.742 (inactive) in assay [5]; 1.12 (inactive) in [6]; -0.946 in assay [7]. The z-score in assay [8] is -1.39 (inactive); in [9] it was -4.91 (inactive); in assay [10], -2.44; in [11], 0.322; in assay [12] it was -0.648; in assay [13], -0.0678. Besides, the z-score in [14] was -1.34; in assay [15], -1.07; in assay [16], -1.66; in assay [17] it was -0.981 (inactive); in assay [18], 0.212; in assay [19] it was -0.179. The z-score in assay [20] is 0.46 (inactive). Besides, the composite z-score in [2] was 0.516.
For the compound `[N-]=[N+]=NCc1ccccc1C[C@]1(C(=O)NCc2ccccc2)COC(c2ccc(OCCCO)cc2)=N1`, the z-score in [1] was 0.104 (inactive); in assay [3], 28.9 (active); in assay [4] it was 24.6 (active); in assay [5] it was 4.42 (inactive); in assay [6], 2.78 (inactive); in assay [7], -0.153. Also, the z-score is -2.28 (inactive) in assay [8]; -0.958 (inactive) in assay [9]; -1.81 in assay [10]; -2.45 in assay [11]; -0.679 in [12]; -3.8 in [13]. The z-score in [14] was -3.38; in assay [15], -4.32; in assay [16], 0.762; in assay [17] it was 0.768 (inactive); in assay [18], -0.891; in assay [19], -2.3. In assay [20], the z-score was -1.42 (inactive). Moreover, the composite z-score in assay [2] is -0.373.
`COc1ccc(C#Cc2ccc3c(c2)[C@]2(C(=O)N3)[C@H](C(=O)N3CCc4cc(OC)c(OC)cc4C3)[C@H]3C(=O)O[C@H](c4ccccc4)[C@H](c4ccccc4)N3[C@@H]2c2ccc(OCCO)cc2)cc1`: the z-score in [1] is 1.82 (inactive); in assay [3] it was 5.73 (inactive); in assay [4] it was 2.37 (inactive); in [5], 0.279 (inactive); in assay [6] it was 1.42 (inactive); in assay [7], 0.0867. Besides, the z-score in assay [8] is 0.0908 (inactive); in assay [9], 0.246 (inactive); in assay [10], 0.115; in [11], 1.04; in [12], 0.386; in assay [13], 0.515. Moreover, the z-score is -0.73 in assay [14]; 0.223 in [15]; -0.233 in [16]; 2.37 (inactive) in [17]; -0.513 in assay [18]; -1.5 in assay [19]. Besides, in assay [20], the z-score is 0.185 (inactive). This compound came in with a composite z-score in assay [2] of 0.423.
Turning to `CCCC[C@@H]1C[C@H]1[C@@H](NC(=O)c1ccccc1)c1ccc(-c2ccccc2)cc1`, the z-score in assay [1] was -1.66 (inactive); in assay [3] it was 11.5 (active); in assay [4], 1.95 (inactive); in assay [5] it was 1.57 (inactive); in [6], 1.16 (inactive); in assay [7] it was 0.319. Besides, the z-score in assay [8] is -1.68 (inactive); in [9], -2.79 (inactive); in assay [10], 0.666; in assay [11], -1.54; in assay [12] it was -1.15; in [13], -3.24. For the same compound, the z-score was -2.55 in assay [14]; -4.26 in [15]; -3.59 in [16]; -0.49 (inactive) in assay [17]; -0.568 in assay [18]; -2.19 in assay [19]. Further, the z-score in [20] is -1.31 (inactive). The compound further returned a composite z-score in [2] of 0.212.
